Results filed as inconclusive are left out. Activity calls are given as the source filed them. How the source made its calls, unless noted: active means hit-call score of the fitted dose curve at least 0.9, where 1 is the maximum; inactive means score below 0.9.
Experiments:
[1] = ATG_NFI_CIS: Attagene CIS-FACTORIAL HepG2 Assay for human Nuclear Factor I (NFI) (AID 2282989); settings: HepG2 cis-regulatory reporter, NFI response element transcription; actives raise or lower the signal
In short: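 Cells: human liver HepG2, transiently transfected with promoter-regulated reporter transcription units. Exposure 24 h. Detection: fluorescent RT-PCR products separated by capillary electrophoresis, normalised to DMSO negative control.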

[2] = molecular target: Myc proto-oncogene protein (Homo sapiens) (UniProt P01106); experiment: ATG_Myc_CIS: Attagene CIS-FACTORIAL HepG2 Assay for human Myelocytomatosis (Myc) Proto-Oncogene Transcription Factor (AID 2282990); settings: HepG2, Attagene cis-reporter transcription factor activity; actives raise or lower the signal
In short: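 Transiently transfected HepG2 cells bearing cis-promoter reporter units for endogenous transcription factors; 24 h exposure. Reporter mRNA measured by RT-PCR, 6-FAM primer extension, HpaI cut and capillary electrophoresis; bidirectional fit relative to DMSO.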

[3] = ATG_NF_kB_CIS: Attagene CIS-FACTORIAL HepG2 Assay for human Nuclear Factor Kappa B (NF-kB) (AID 2282991); settings: HepG2 Attagene cis-factorial NF-kB reporter mRNA; actives raise or lower the signal
In short: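 HepG2, transient multi-reporter transfection, cis promoter elements (endogenous TFs). 24 h exposure. Total RNA → RT → PCR → 6-FAM label → HpaI → CE. Gain/loss vs DMSO.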

[4] = ATG_NRF2_ARE_CIS: Attagene CIS-FACTORIAL HepG2 Assay for human Nuclear Factor Erythroid 2 Related Factor 2 (NFR2) response to Antioxidant Response Elements (ARE) (AID 2282992); settings: HepG2 Attagene ARE/NRF2 reporter, transcription factor activity; actives raise or lower the signal;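 on AC50: reporter mRNA level measured by RT-PCR and capillary electrophoresis fluorescence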
In short: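 HepG2 cells transiently transfected with multiplexed cis-regulated reporter transcription units measure endogenous transcription factor activity. Reporter mRNA at 24 h is quantified by RT-PCR, fluorescent labelling and capillary electrophoresis, with bidirectional fitting relative to DMSO.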

[5] = ATG_Oct_MLP_CIS: Attagene CIS-FACTORIAL HepG2 Assay for human Octamer-Binding Transcription Factor (Oct) (AID 2282993); settings: HepG2 Attagene cis-factorial Oct reporter, mRNA; actives raise or lower the signal
In short: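 HepG2, transient MRTU transfection, cis promoter elements; 24 h dosing; RT-PCR/CE fluorescence read-out of reporter mRNA; fit both directions vs DMSO.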

[6] = BSK_3C_TissueFactor: BioMAP Diversity Plus: 3C Assay for Tissue Factor Biomarker Activity (AID 2282997); settings: BioMAP 3C HUVEC, tissue factor biomarker readout; actives raise or lower the signal
In short: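 Primary human umbilical vein endothelial cells in the 3C system were exposed to test chemical for 24 h, then Tissue Factor measured by ELISA. Activity was fitted bidirectionally against DMSO as negative control and baseline.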

[7] = BSK_3C_uPAR: BioMAP Diversity Plus: 3C Assay for Urokinase-type plasminogen activator receptor (uPAR) Biomarker Activity (AID 2282998); settings: BioMAP 3C HUVEC, uPAR biomarker ELISA; actives raise or lower the signal
In short: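 A multiplexed primary-cell system built on human umbilical vein endothelium was used, with chemical present for 24 h before reading. Cell-surface uPAR was detected by ELISA; signal change in either direction counted against DMSO.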

[8] = BSK_3C_VCAM1: BioMAP Diversity Plus: 3C Assay for Vascular cell adhesion molecule 1 (VCAM1) Biomarker Activity (AID 2282999); settings: BioMAP 3C HUVEC, VCAM1 ELISA, cytokine-stimulated; actives raise or lower the signal
In short: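 Human umbilical vein endothelial cells (3C system), biomarker read by ELISA 24 h after dosing; bidirectional fit against DMSO baseline. Cytotoxicity tracked by SRB total-protein staining in parallel cultures at biomarker time.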

[9] = BSK_4H_Eotaxin3: BioMAP Diversity Plus: 4H Assay for Eotaxin 3 Biomarker Activity (AID 2283000); settings: primary human endothelial cells (HUVEC); actives raise or lower the signal
In short: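 HUVEC, 24 h post-dose, ELISA for Eotaxin-3/CCL26. Gain or loss of signal fitted bidirectionally vs DMSO baseline.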

[10] = molecular target: human Peroxisome Proliferator-activated Receptor alpha (PPARa), PPARA (gene 5465) (UniProt Q07869); experiment: ATG_PPARa_TRANS: Attagene TRANS-FACTORIAL HepG2 Assay for human Peroxisome Proliferator-activated Receptor alpha (PPARa) (AID 2283001; active means hit-call score of the fitted dose curve at least 0.9, where 1 is the maximum)
In short: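 Measures transcriptional activity of an exogenous chimeric PPARa-Gal4 protein in transiently transfected HepG2 cells after 24 h dosing. Reporter mRNA quantified via RT-PCR and capillary electrophoresis; DMSO served as negative control.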

[11] = read-out: Intercellular Adhesion Molecule 1 (ICAM1), ICAM1 (gene 3383); experiment: BSK_3C_ICAM1: BioMAP Diversity Plus: 3C Assay for Intercellular Adhesion Molecule 1 (ICAM1) Biomarker Activity (AID 2283003); settings: primary human endothelial cells (HUVEC); actives raise or lower the signal
In short: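 Primary human umbilical vein endothelial cells in the BioMAP 3C system were exposed to chemicals for 24 h, then ICAM-1 was quantified by ELISA. Activity was fitted bidirectionally against the DMSO negative control baseline.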

[12] = molecular target: human Retinoic Acid Receptor beta (RARb), RARB (gene 5915) (UniProt P10826); experiment: ATG_RARb_TRANS: Attagene TRANS-FACTORIAL HepG2 Assay for human Retinoic Acid Receptor beta (AID 2283004; active means hit-call score of the fitted dose curve at least 0.9, where 1 is the maximum)
In short: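 HepG2 cells transiently transfected with multiplexed GAL4-UAS reporter units expressing chimeric NR–Gal4 fusions; 24 h compound exposure. Reporter mRNA quantified by RT-PCR, 6-FAM labelling, HpaI digestion and capillary electrophoresis; gain-of-signal fitted against DMSO baseline.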

[13] = BSK_3C_Proliferation: Cell Proliferation Assessment in the BioMAP Diversity Plus: 3C Assay (AID 2283006); settings: primary human endothelial cells (HUVEC);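 on AC50: potency may reflect either rise or fall in cell number versus DMSO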
In short: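 Human umbilical vein endothelial cells were grown sub-confluent and exposed to chemical for 48 h, then fixed with 10% TCA and stained with 0.1% sulforhodamine B; absorbance at 560 nm gave relative cell number, fitted bidirectionally against DMSO baseline.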

[14] = molecular target: Peroxisome proliferator-activated receptor gamma (Homo sapiens) (UniProt P37231); experiment: ATG_PPARg_TRANS: Attagene TRANS-FACTORIAL HepG2 Assay for human Peroxisome Proliferator-activated Receptor-gamma (PPARg) (AID 2283007; active means hit-call score of the fitted dose curve at least 0.9, where 1 is the maximum)
In short: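 Multiplexed reporter transcription units in HepG2, 24 h dosing, reporter transcripts quantified by fluorescent RT-PCR and capillary electrophoresis. Increase over DMSO scored.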

[15] = molecular target: human Retinoic Acid Receptor gamma (RARg), RARG (gene 5916) (UniProt P13631); experiment: ATG_RARg_TRANS: Attagene TRANS-FACTORIAL HepG2 Assay for human Retinoic Acid Receptor gamma (RARg) (AID 2283009; active means hit-call score of the fitted dose curve at least 0.9, where 1 is the maximum)
In short: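 HepG2 cells transiently transfected with multiplexed reporter units expressing chimeric RARg-GAL4 and GAL4-UAS-driven reporters; 24 h compound exposure. Reporter mRNA quantified by RT-PCR with fluorescent labelling and capillary electrophoresis; gain-of-signal fitted relative to DMSO baseline.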

[16] = molecular target: human RAR-related Orphan Receptor beta (RORb), RORB (gene 6096) (UniProt Q92753); experiment: ATG_RORb_TRANS: Attagene TRANS-FACTORIAL HepG2 Assay for human RAR-related Orphan Receptor beta (RORb) (AID 2283010; active means hit-call score of the fitted dose curve at least 0.9, where 1 is the maximum)
In short: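 HepG2 cells were transiently transfected with multiplexed GAL4-UAS reporter units expressing chimeric nuclear receptor–GAL4 proteins, then dosed for 24 h. Reporter mRNA was quantified by RT-PCR with fluorescent labelling and capillary electrophoresis; gain of signal was fitted relative to DMSO.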

[17] = molecular target: Cellular tumor antigen p53 (Homo sapiens) (UniProt P04637); experiment: ATG_p53_CIS: Attagene CIS-FACTORIAL HepG2 Assay for human p53 Transcription Factor (AID 2282994); settings: HepG2 p53 cis-element reporter, Attagene mRNA; actives raise or lower the signal
In short: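 HepG2 cells transiently transfected with multiplexed cis-regulated reporter transcription units read endogenous TF activity. After 24 h compound exposure, reporter mRNA was quantified by RT-PCR, fluorescent labelling, HpaI digestion and capillary electrophoresis; bidirectional fits versus DMSO baseline.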

[18] = molecular target: human Peroxisome Proliferator-activated Receptor delta (PPARd), PPARD (gene 5467) (UniProt Q03181); experiment: ATG_PPARd_TRANS: Attagene TRANS-FACTORIAL HepG2 Assay for human Peroxisome Proliferator-activated Receptor delta (PPARd) (AID 2283002; active means hit-call score of the fitted dose curve at least 0.9, where 1 is the maximum)
In short: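 HepG2 cells transiently transfected with GAL4-UAS multiplexed reporter units driven by exogenous chimeric NR-GAL4 proteins; 24 h compound exposure. Reporter mRNA measured by RT-PCR, 6-FAM primer extension, HpaI digestion and capillary electrophoresis; gain of signal fitted relative to DMSO.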

[19] = molecular target: Nuclear receptor subfamily 1 group I member 2 (Homo sapiens) (UniProt O75469); experiment: ATG_PXR_TRANS: Attagene TRANS-FACTORIAL HepG2 Assay for human Pregnane X Receptor (PXR) (AID 2283008; active means hit-call score of the fitted dose curve at least 0.9, where 1 is the maximum)
In short: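 HepG2 cells transiently transfected with multiple reporter units, here a PXR-GAL4 chimera driving a GAL4-UAS reporter; 24 h compound exposure. Reporter mRNA measured by RT-PCR, FAM labelling and capillary electrophoresis; gain of signal fitted against DMSO baseline.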

[20] = molecular target: Retinoic acid receptor alpha (Homo sapiens) (UniProt P10276); experiment: ATG_RARa_TRANS: Attagene TRANS-FACTORIAL HepG2 Assay for human Retinoic Acid Receptor alpha (RARa) (AID 2283005; active means hit-call score of the fitted dose curve at least 0.9, where 1 is the maximum)
In short: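 HepG2 transiently transfected with multiplex GAL4-UAS reporter units including a human RARa–GAL4 chimera; 24 h compound exposure. Reporter mRNA quantified by RT-PCR, 6-FAM labeling and capillary electrophoresis; gain of signal versus DMSO.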

Measured: AC50

Chain of Cellular tumor antigen p53 (Homo sapiens) (P04637 whole entry, looked up): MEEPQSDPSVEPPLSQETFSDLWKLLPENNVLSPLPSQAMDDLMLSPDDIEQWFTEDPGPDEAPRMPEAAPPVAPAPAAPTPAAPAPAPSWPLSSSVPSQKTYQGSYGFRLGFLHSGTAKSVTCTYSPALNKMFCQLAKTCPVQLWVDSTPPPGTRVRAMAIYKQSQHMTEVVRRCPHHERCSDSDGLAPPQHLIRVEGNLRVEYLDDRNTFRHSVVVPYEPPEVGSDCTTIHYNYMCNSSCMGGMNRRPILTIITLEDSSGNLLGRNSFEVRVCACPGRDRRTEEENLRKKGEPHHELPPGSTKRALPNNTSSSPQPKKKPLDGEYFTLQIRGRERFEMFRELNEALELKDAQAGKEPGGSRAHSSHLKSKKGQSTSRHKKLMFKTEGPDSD
Chain of human RAR-related Orphan Receptor beta (RORb), RORB (gene 6096) (Q92753 whole entry, looked up, the tested form may be a part): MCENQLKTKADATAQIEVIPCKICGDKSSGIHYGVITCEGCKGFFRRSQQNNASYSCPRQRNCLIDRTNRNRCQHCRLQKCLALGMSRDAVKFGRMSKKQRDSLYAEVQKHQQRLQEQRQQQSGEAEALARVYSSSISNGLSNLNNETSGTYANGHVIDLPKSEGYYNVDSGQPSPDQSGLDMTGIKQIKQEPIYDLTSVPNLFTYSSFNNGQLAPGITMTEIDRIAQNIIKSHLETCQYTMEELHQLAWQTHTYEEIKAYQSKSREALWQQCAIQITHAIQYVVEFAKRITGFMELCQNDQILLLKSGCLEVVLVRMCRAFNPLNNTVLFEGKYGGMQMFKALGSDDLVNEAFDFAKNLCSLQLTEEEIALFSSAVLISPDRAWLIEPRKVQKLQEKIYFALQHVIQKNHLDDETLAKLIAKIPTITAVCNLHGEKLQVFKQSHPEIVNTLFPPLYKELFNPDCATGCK
Chain of Peroxisome proliferator-activated receptor gamma (Homo sapiens) (P37231 whole entry, looked up): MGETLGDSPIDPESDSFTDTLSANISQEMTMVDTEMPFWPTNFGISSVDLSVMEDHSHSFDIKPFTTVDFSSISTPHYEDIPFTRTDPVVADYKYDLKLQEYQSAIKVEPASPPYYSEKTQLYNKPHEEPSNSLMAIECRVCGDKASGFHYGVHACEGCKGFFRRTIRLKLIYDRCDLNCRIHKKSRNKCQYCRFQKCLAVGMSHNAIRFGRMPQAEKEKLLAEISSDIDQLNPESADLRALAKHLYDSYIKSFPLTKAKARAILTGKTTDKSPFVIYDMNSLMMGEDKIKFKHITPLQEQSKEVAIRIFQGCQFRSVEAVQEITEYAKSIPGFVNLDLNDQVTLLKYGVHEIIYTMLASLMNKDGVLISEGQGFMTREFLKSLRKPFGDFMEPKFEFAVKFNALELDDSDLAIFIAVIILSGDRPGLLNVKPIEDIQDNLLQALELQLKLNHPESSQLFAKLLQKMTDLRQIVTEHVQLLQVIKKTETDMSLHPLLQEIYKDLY
Chain of human Peroxisome Proliferator-activated Receptor alpha (PPARa), PPARA (gene 5465) (Q07869 whole entry, looked up, the tested form may be a part): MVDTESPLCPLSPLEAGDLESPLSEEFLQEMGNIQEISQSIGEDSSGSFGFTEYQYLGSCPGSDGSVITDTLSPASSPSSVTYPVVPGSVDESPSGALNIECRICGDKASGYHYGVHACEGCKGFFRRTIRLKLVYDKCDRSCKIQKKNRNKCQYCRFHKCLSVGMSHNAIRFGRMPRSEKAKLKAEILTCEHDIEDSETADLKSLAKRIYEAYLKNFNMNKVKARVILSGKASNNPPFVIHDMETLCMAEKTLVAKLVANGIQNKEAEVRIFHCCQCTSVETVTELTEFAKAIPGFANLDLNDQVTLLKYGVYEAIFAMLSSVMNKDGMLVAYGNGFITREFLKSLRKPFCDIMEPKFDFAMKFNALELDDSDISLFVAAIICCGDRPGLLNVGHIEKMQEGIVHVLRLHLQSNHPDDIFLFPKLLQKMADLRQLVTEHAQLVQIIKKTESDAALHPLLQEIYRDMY
Chain of human Peroxisome Proliferator-activated Receptor delta (PPARd), PPARD (gene 5467) (Q03181 whole entry, looked up, the tested form may be a part): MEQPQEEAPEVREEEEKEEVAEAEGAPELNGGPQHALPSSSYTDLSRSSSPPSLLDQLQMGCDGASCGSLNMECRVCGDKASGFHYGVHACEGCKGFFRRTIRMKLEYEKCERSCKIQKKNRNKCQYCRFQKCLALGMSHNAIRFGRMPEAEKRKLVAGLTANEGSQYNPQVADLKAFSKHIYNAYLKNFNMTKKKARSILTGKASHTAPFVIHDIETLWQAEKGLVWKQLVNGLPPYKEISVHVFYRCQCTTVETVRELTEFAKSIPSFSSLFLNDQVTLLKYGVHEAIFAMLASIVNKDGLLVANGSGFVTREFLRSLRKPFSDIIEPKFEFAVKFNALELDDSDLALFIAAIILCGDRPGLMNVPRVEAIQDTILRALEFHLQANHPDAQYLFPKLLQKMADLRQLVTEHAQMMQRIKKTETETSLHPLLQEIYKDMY
Chain of Myc proto-oncogene protein (Homo sapiens) (P01106 whole entry, looked up): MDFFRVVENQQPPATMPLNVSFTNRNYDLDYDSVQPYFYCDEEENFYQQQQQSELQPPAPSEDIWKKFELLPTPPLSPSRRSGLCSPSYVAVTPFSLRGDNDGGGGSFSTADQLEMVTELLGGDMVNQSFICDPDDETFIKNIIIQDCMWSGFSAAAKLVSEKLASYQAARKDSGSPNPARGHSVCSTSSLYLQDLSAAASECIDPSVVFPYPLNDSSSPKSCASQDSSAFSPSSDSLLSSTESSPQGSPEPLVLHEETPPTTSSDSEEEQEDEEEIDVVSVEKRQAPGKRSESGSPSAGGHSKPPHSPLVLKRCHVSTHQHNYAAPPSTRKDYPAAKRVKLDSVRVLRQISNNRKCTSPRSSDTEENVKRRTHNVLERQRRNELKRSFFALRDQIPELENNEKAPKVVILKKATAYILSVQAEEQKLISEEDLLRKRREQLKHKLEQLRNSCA
Chain of Nuclear receptor subfamily 1 group I member 2 (Homo sapiens) (O75469 whole entry, looked up, the tested form may be a part): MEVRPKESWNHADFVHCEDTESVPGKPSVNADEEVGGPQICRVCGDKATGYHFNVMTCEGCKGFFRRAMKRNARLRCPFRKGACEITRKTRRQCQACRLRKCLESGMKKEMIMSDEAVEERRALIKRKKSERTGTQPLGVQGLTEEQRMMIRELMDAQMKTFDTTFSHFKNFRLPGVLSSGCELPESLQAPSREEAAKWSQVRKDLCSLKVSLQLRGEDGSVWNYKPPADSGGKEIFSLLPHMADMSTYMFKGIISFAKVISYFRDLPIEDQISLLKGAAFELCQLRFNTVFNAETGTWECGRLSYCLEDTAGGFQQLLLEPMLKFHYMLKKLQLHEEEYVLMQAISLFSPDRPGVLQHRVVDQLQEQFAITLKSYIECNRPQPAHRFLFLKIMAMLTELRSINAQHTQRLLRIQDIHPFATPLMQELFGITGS
Chain of human Retinoic Acid Receptor beta (RARb), RARB (gene 5915) (P10826 whole entry, looked up, the tested form may be a part): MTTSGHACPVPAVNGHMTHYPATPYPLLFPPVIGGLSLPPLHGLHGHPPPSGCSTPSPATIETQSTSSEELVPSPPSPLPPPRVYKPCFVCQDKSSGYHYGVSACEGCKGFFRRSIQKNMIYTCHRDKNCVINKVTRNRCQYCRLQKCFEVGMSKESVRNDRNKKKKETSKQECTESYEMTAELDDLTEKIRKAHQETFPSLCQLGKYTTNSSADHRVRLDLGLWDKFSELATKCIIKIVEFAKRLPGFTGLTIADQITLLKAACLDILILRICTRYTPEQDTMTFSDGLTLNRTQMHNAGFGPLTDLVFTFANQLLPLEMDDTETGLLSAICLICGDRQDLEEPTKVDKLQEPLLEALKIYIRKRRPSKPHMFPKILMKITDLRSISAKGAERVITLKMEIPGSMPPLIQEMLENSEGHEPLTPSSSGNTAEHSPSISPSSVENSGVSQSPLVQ
Chain of human Retinoic Acid Receptor gamma (RARg), RARG (gene 5916) (P13631 whole entry, looked up, the tested form may be a part): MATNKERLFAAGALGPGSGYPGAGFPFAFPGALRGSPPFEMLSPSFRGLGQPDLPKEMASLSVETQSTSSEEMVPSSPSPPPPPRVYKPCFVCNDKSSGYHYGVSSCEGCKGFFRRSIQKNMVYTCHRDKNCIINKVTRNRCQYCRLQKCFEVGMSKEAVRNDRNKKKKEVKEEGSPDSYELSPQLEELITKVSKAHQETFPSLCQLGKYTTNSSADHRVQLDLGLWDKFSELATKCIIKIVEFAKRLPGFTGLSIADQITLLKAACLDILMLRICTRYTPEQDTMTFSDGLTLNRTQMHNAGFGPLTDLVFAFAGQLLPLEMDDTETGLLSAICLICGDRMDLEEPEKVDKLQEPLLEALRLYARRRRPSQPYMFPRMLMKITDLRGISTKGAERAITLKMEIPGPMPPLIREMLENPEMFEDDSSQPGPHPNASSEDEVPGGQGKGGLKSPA
Chain of Retinoic acid receptor alpha (Homo sapiens) (P10276 whole entry, looked up, the tested form may be a part): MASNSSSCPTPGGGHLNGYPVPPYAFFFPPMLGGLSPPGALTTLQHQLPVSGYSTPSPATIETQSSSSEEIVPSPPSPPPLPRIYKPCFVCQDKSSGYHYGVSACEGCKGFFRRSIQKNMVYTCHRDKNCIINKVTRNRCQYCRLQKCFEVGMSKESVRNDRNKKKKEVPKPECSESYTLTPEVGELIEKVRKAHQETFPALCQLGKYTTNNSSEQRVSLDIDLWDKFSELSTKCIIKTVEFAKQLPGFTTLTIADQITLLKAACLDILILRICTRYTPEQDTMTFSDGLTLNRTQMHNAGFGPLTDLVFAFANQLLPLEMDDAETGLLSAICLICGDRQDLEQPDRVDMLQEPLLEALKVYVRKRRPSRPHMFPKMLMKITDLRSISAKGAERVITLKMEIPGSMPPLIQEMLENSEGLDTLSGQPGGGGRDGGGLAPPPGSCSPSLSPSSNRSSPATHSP

O=[N+]([O-])C(Br)(CO)CO
active: [2] 74.6 µM | [5] 156 µM | [6] 27.1 µM | [7] 30.5 µM | [8] 31.1 µM | [9] 27.7 µM | [11] 33.4 µM | [13] 5.94 µM
not listed: [17] | [18] | [19] | [20]
inactive: all other assays above

ClC1=C(Cl)[C@]2(Cl)[C@H]3[C@H]([C@@H]4C=C[C@H]3C4)[C@@]1(Cl)C2(Cl)Cl
active: [4] 50.5 µM | [5] 25.1 µM | [6] 28.5 µM | [7] 16.1 µM | [8] 28.7 µM | [9] 34.1 µM | [11] 35 µM | [13] 12.2 µM | [19] 9.08 µM
inactive: [1] | [2] | [17] | [10] | [18] | [14] | [16]

CC(C)(C)OOC(C)(C)CCC(C)(C)OOC(C)(C)C
active: [4] 75.2 µM | [12] 24.7 µM
not listed: [3] | [10] | [14] | [15] | [16] | [18] | [20]
inactive: all other assays above

O=C(Nc1ccccc1)c1ccccc1I
active: [4] 20.3 µM | [14] 17.8 µM | [19] 10.6 µM
not listed: [10] | [12] | [15] | [17] | [20]
inactive: all other assays above

OCCCl
not listed: [3] | [12] | [14]
inactive: all other assays above

Reference: PubChem BioAssay (EPA / NIEHS)
